Potency estimated from few doses data for 5 molecules are collected here from publication PMC11062922 (Nature Chemical Biology, 2023).

Read-outs that look alike come from different tables or passages of the source.

Common to all, as to set-up: species or system human, MV4-11 + K-562 + COLO205 + SK-N-BE2 + OVCAR-8
The test system of test [1] is ACVR1B. As to conditions: read-out: apparent Kd, n = 1.
Test [2] concerns ADCK1. As to conditions: read-out: apparent Kd; compound concentrations:100 nM and 1000 nM (sheet 'Samples'); n = 1.
The subject of test [3] is PIK3CA. The note with it: read-out: apparent Kd; compound concentrations:100 nM and 1000 nM (sheet 'Samples'); n = 1.
Test [4] concerns PIK3CD. The note with it: read-out: apparent Kd; compound concentrations:100 nM and 1000 nM (sheet 'Samples'); n = 1.
Test [5] deals with PKN1. The note with it: read-out: apparent Kd; compound concentrations:100 nM and 1000 nM (sheet 'Samples'); n = 1.
Test [6] has as its system PKN2. As to conditions: read-out: apparent Kd; compound concentrations:100 nM and 1000 nM (sheet 'Samples'); n = 1.
In test [7] the test system is RAB5C. The note with it: read-out: apparent Kd; compound concentrations:100 nM and 1000 nM (sheet 'Samples'); n = 1.
The subject of test [8] is TTN. As to conditions: read-out: apparent Kd; compound concentrations:100 nM and 1000 nM (sheet 'Samples'); n = 1.
For test [9], the system named is CSNK1D. As to conditions: read-out: apparent Kd, n = 1.
The test system of test [10] is CSNK1E. As to conditions: read-out: apparent Kd, n = 1.
Test [11] has as its system MAPK14. As to conditions: read-out: apparent Kd, n = 1.
Test [12] concerns CDK7. As to conditions: read-out: apparent Kd; compound concentrations:100 nM and 1000 nM (sheet 'Samples'); n = 1.
The subject of test [13] is GAK. The note with it: read-out: apparent Kd; compound concentrations:100 nM and 1000 nM (sheet 'Samples'); n = 1.
For test [14], the system named is NQO2. As to conditions: read-out: apparent Kd; compound concentrations:100 nM and 1000 nM (sheet 'Samples'); n = 1.
The subject of test [15] is PRKD2. As to conditions: read-out: apparent Kd; compound concentrations:100 nM and 1000 nM (sheet 'Samples'); n = 1.
Test [16] relates to PRKD3. As to conditions: read-out: apparent Kd; compound concentrations:100 nM and 1000 nM (sheet 'Samples'); n = 1.
The subject of test [17] is TGFBR1. As to conditions: read-out: apparent Kd; compound concentrations:100 nM and 1000 nM (sheet 'Samples'); n = 1.
Test [18] has as its system TGFBR2. As to conditions: read-out: apparent Kd; compound concentrations:100 nM and 1000 nM (sheet 'Samples'); n = 1.
The test system of test [19] is TNIK. As to conditions: read-out: apparent Kd; compound concentrations:100 nM and 1000 nM (sheet 'Samples'); n = 1.
The test system of test [20] is TNK1. As to conditions: read-out: apparent Kd; compound concentrations:100 nM and 1000 nM (sheet 'Samples'); n = 1.
Test [21] deals with CIT. As to conditions: read-out: apparent Kd; compound concentrations:100 nM and 1000 nM (sheet 'Samples'); n = 1.
Test [22] relates to MAP4K2. The note with it: read-out: apparent Kd; compound concentrations:100 nM and 1000 nM (sheet 'Samples'); n = 1.
In test [23] the test system is PKN3. As to conditions: read-out: apparent Kd; compound concentrations:100 nM and 1000 nM (sheet 'Samples'); n = 1.
Test [24] deals with RIPK2. The note with it: read-out: apparent Kd; compound concentrations:100 nM and 1000 nM (sheet 'Samples'); n = 1.
In test [25] the test system is TESK2. As to conditions: read-out: apparent Kd; compound concentrations:100 nM and 1000 nM (sheet 'Samples'); n = 1.
In test [26] the test system is ADCK3. The note with it: read-out: apparent Kd; compound concentrations:100 nM and 1000 nM (sheet 'Samples'); n = 1.
Where [27] appears, read: compound concentrations:100 nM and 1000 nM (sheet 'Samples').

Regarding `Cl.Cl.c1ccc(-c2cc3ccncc3cc2OC2CCNCC2)cc1.c1ccc(-c2cc3ccncc3cc2OC2CCNCC2)cc1` [GSK1122999D], the potency estimated from few doses in test [1] (setting [27]) was 1.16 µM; in test [2], 1.28 µM; in [3] it was 0.287 µM; in test [4] it was 0.179 µM; in [5], 2.03 µM; in test [6], 2.04 µM. The potency estimated from few doses in test [7] was 1.19 µM; in test [8], 0.886 µM.

Take `CN(C)CCCNc1nccc(-c2c(-c3ccc(F)cc3)nn3cc(C(F)(F)F)ccc23)n1.CS(=O)(=O)O` [GW618013A]: the potency estimated from few doses was 0.849 µM in test [1] (compound concentrations: 100 nM and 1000 nM (sheet 'Samples'), CATDS: 0.30191803443786602); 0.827 µM in test [9] (compound concentrations: 100 nM and 1000 nM (sheet 'Samples'), CATDS: 0.30648491159914698); 2.34 µM in [10] (compound concentrations: 100 nM and 1000 nM (sheet 'Samples'), CATDS: 0.19201098088976601); 1.37 µM in test [11] (compound concentrations: 100 nM and 1000 nM (sheet 'Samples'), CATDS: 0.23713518302070899).

As for `c1ccc(-c2n[nH]cc2-c2ccnc(-c3ccc(CNC4CCOCC4)cc3)c2)nc1` [GW709213X], the potency estimated from few doses in test [1] (setting [27]) was 0.0391 µM; in [12], 1.09 µM; in test [9] (setting [27]), 1.5 µM; in test [13] it was 1.15 µM; in test [14] it was 0.925 µM; in [15] it was 0.195 µM. For the same molecule, the potency estimated from few doses in [16] is 0.193 µM; in test [17] it was 0.0126 µM; in test [18] it was 1.33 µM; in [19], 2.41 µM; in test [20], 0.445 µM.

Regarding `Cc1cccc(-c2nc(Nc3ccncc3)c3ccccc3n2)n1` [GW855857X], the potency estimated from few doses in test [1] (setting [27]) was 0.000502 µM; in test [21] it was 1.12 µM; in [9] (setting [27]) it was 0.897 µM; in [10] (setting [27]), 1.19 µM; in test [22], 1.63 µM; in test [11] (setting [27]), 1.47 µM. In addition, the potency estimated from few doses in test [23] is 0.0755 µM; in test [15], 0.00339 µM; in [16], 0.00673 µM; in test [24] it was 0.59 µM; in test [25], 1.34 µM; in [18], 0.855 µM.

Regarding `COc1ccc2cc(-c3c(-c4ccncc4)nc(-c4ccc(S(C)(=O)=O)cc4C)n3C)ccc2c1` [SB-633825], the potency estimated from few doses in test [1] (setting [27]) was 0.686 µM; in test [26] it was 0.803 µM.
